Here are results for 10 compounds from PubChem BioAssay.

Experiment [1] can be described thus: growth inhibition of DIPG glioma cells, dose response, cell-based, JHH-DIPG-1, MIPE4.0, CellTiter-Glo, qHTS (AID 1347062).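 As to AC50: cells exposed to compound for two days before readout.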 As to conditions: JHH-DIPG-1 viability, CellTiter-Glo ATP luminescence. On the technique in general: ATP-based viability assays read luminescence as a measure of living cells.
Experiment [2] in a line: SU-DIPG-VI glioma cell viability, MIPE4.0 library, CellTiter-Glo luminescence, qHTS (AID 1347066; cut-off not given, nearly all actives have AC50 up to about 30 µM;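 also: cells exposed to compound for 48 hours before readout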). Particulars: CellTiter-Glo ATP luminescence.
Experiment [3] can be described thus: viability loss in pontine glioma line – cell-based, SU-DIPG-XXV, MIPE5.0, CellTiter-Glo, qHTS, dose response (AID 1347065; cut-off not given, nearly all actives have AC50 up to about 26 µM;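 also: cells exposed to compound for 48 hours before ATP readout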). As to conditions: CellTiter-Glo ATP luminescence.
Experiment [4] is described as follows: JHH-DIPG-1 glioma cell viability, MIPE5.0 library, CellTiter-Glo luminescence, qHTS (AID 1347067; cut-off not given, nearly all actives have AC50 up to about 26 µM;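 also: cells exposed to compound for 48 hours before readout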). As to conditions: JHH-DIPG-1 glioma viability, CellTiter-Glo ATP luminescence.
Experiment [5] can be described thus: SU-DIPG-XXV glioma cell viability, MIPE5.0 library, qHTS (AID 1347068; cut-off not given, nearly all actives have IC50 up to about 30 µM).
The nature of experiment [6]: sensitizers of A549 cells to miR-34 induction, primary screen, imaging, A549 dox-inducible miR-34, nuclei and caspase counts (AID 1347080;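 active = compounds whose cell count with miR-34 switched on is under 0.7 times the count with it off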). Particulars: A549 miR-34 inducible, Hoechst nuclei count, 48 h.
A short description of experiment [7]: survival rescue of mitochondrial mutant cells in low glucose, primary screen, MELAS cybrids, Rieske KO mouse fibroblasts, CellTiter-Glo (AID 1508586;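 active = mean z-score across replicates of 1.96 or higher in either the MELAS or the Rieske mutant cell line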;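 also: z relative to plate mean and SD of compound and empty wells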).
A short description of experiment [8]: growth inhibition of DIPG glioma cells, dose response, cell-based, SU-DIPG-XIII, MIPE5.0, CellTiter-Glo, qHTS (AID 1347064; cut-off not given, nearly all actives have AC50 up to about 23 µM;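 as to AC50: cells exposed to compound for 48 hours before the viability read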). As to conditions: SU-DIPG-XIII viability, CellTiter-Glo ATP luminescence.
Experiment [9] can be described thus: growth inhibition of DIPG glioma cells, dose response, cell-based, SU-DIPG-IV, MIPE4.0, CellTiter-Glo, qHTS (AID 1347063; cut-off not given, nearly all actives have AC50 up to about 30 µM;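 also: compound exposure lasted 48 hours before the viability readout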). As to conditions: SU-DIPG-IV viability, CellTiter-Glo ATP luminescence.
[10] abbreviates: stronger effect = lower value, cell number ratio, induced over uninduced.
[11] abbreviates: measured here: relative caspase fold change +Dox/-Dox.
Where [12] appears, read: measured here: total cells with miR-34 induction, stronger effect = lower value.
Where [13] appears, read: measured here: total cells without miR-34 induction.
Setting [14] is: MELAS cybrid survival, CellTiter-Glo 48 h, stronger effect = higher value.
The mark [15] stands for this setting: Rieske KO mouse fibroblast survival, CellTiter-Glo 72 h.

Inconclusive results are not listed. The source made the active and inactive calls. Unless noted, the limit is not given here; nearly all actives have AC50 up to about 27 µM.

A word on the AC50: it is the midpoint of the concentration-response curve, whichever way the signal moves.

Turning to `CC(=O)NC(C)c1ccc(Oc2ccc(OC(C)C)cc2)cc1` (centres undefined), the compound was called inactive in experiment [1] and in experiment [2].
For the compound `CC(C)(C)c1nc(-c2cccc(NS(=O)(=O)c3c(F)cccc3F)c2F)c(-c2ccnc(N)n2)s1`, the compound was classed as inactive in [1], in experiment [3], in experiment [4] and in [5]. Also, the fold change in experiment [6] (setting [10]) is 1 (inactive); in experiment [6] (setting [11]), 0.762. Besides, the cell count in experiment [6] (setting [12]) and in [6] (setting [13]) was 8520 each time. The z-score in experiment [7] (setting [14]) is -0.255 (inactive); in [7] (setting [15]), 0.678.
On to `COc1ccc2c(Oc3ccc(NC(=O)c4c(C)n(CC(C)(C)O)n(-c5ccccc5)c4=O)cc3F)ccnc2c1`, for which the compound was classed as inactive in experiment [1], in [8], in experiment [2] and in experiment [5]. Moreover, the AC50 in experiment [3] and in experiment [4] was 20.9 µM (active) each time.
With `Nc1ncnc2c1c(-c1cccc(OCc3ccccc3)c1)cn2C1CC(CN2CCC2)C1` (centres undefined), the AC50 is 11.8 µM (active) in [1]; 0.525 µM (active) in [8]; 0.417 µM (active) in experiment [3]; 2.96 µM (active) in [2]; 6.61 µM (active) in experiment [4]. Further, the fold change in experiment [6] (setting [10]) is 1.02 (inactive); in experiment [6] (setting [11]), 0.834. Also, the values for the cell count in experiment [6] (setting [12]) and in [6] (setting [13]) were 2880 and 2830, respectively. Besides, the z-score in experiment [7] (setting [14]) is -0.54 (inactive); in [7] (setting [15]), -0.0242.
Regarding `NS(=O)(=O)c1ccc(NC2=CC(=O)c3ccccc3C2=O)cc1`, the outcome in experiment [1] was inactive. The AC50 in [8] is 5.9 µM (active); in experiment [3], 11.8 µM (active); in experiment [2] it was 5.9 µM (active); in experiment [4], 20.9 µM (active).
On to `CC(C)(C)[C@H](NC(=O)c1ccc(N)c(Cl)c1)C(=O)N1CCC[C@H]1C(=O)N[C@H](C#N)CC(=O)O`, for which the compound was classed as inactive in experiment [1], in experiment [9] and in experiment [2].
Consider `COc1cc(Cl)cn2c(-c3cccc(NC4CNC4)n3)cnc12`, for which the compound was called inactive in [1] and in experiment [2].
With `Fc1ccc(CNc2ncnc3ccc(F)cc23)cc1`, the outcome in experiment [1], in experiment [8] and in experiment [5] was inactive.
`CCCCOCCOc1nc(-c2ccc(C(=O)O)c(F)c2)sc1C`: the call in experiment [1], in experiment [8], in [4] and in experiment [5] was inactive.
For `C[C@@H](Cc1cc2c(c(C(N)=O)c1)N(CCCO)CC2)NCCOc1ccccc1OCC(F)(F)F`, the compound was classed as inactive in experiment [1], in [9] and in [2].
